This note sets out measurements from PubChem BioAssay (EPA / NIEHS).

Results filed as inconclusive are left out. Active and inactive are the calls of the source. Rule for the calls, unless noted: active = hit-call score of the fitted dose curve at least 0.9, where 1 is the maximum; inactive = score below 0.9.

In assay [1] the target is Glucocorticoid receptor (Homo sapiens) (UniProt P04150). Put plainly: ATG_GR_TRANS: Attagene TRANS-FACTORIAL HepG2 Assay for human Glucocorticoid Receptor (GR) (AID 2282978; active = hit-call score of the fitted dose curve at least 0.9, where 1 is the maximum;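 note: activators score as hits since higher reporter transcript over DMSO is fitted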). Conditions: HepG2 Attagene TRANS GR reporter, mRNA transcription. A digest of the protocol:
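Measurement of GAL4-UAS-driven reporter mRNA in human HepG2 liver cells 24 h post-dosing, using RT-PCR with fluorescent labelling and capillary electrophoresis; the transfected constructs report exogenous NR-GAL4 chimera activity, fitted upward against DMSO.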

Assay [2] has as its target Bile acid receptor (Homo sapiens) (UniProt Q96RI1). Put plainly: ATG_FXR_TRANS: Attagene TRANS-FACTORIAL HepG2 Assay for Farnesoid X Receptor (FXR) (AID 2282979; active = hit-call score of the fitted dose curve at least 0.9, where 1 is the maximum;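 note: hits raise reporter mRNA above DMSO so AC50 marks FXR activation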). The note with it: HepG2 Attagene TRANS FXR-GAL4 reporter transcription. A digest of the protocol:
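HepG2 cells transiently transfected with reporter constructs in which a chimeric FXR-GAL4 protein drives a GAL4-UAS reporter; 24 h compound exposure. Reporter mRNA measured by RT-PCR, FAM labelling, HpaI digestion and capillary electrophoresis; gain-of-signal versus DMSO.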

Assay [3] concerns the target Oxysterols receptor LXR-beta (Homo sapiens) (UniProt P55055). Put plainly: ATG_LXRb_TRANS: Attagene TRANS-FACTORIAL HepG2 Assay for human Liver X Receptor beta (LXRb) (AID 2282981; active = hit-call score of the fitted dose curve at least 0.9, where 1 is the maximum). The note with it: HepG2 Attagene TRANS GAL4-LXRb reporter, mRNA. A digest of the protocol:
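Liver-derived HepG2 cells transfected with Gal4-responsive reporters were dosed for 24 h. Activation was scored as rise in reporter mRNA, by RT-PCR and capillary electrophoresis, above DMSO baseline.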

Assay [4] in a line: ATG_M_32_TRANS: Attagene TRANS-FACTORIAL HepG2 Assay for M32 Transcription Factor (Internal Marker) (AID 2282984; active = hit-call score of the fitted dose curve at least 0.9, where 1 is the maximum;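 note: transcript level of a background control reporter unit measured by RT-PCR and capillary electrophoresis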). The note with it: HepG2 Attagene TRANS M32 internal marker reporter. A digest of the protocol: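 Fluorescence-detected mRNA induction, HepG2 liver cells, 24 h after dosing. Multiple GAL4-UAS reporter units introduced by transient transfection; background-control endpoint analysed for gain of signal against DMSO.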

Assay [5] deals with Nuclear receptor subfamily 4 group A member 2 (Homo sapiens) (UniProt P43354). Put plainly: ATG_NURR1_TRANS: Attagene TRANS-FACTORIAL HepG2 Assay for human Nuclear Receptor Related Protein 1 (NURR1) (AID 2282985; active = hit-call score of the fitted dose curve at least 0.9, where 1 is the maximum). Conditions: HepG2 Attagene TRANS reporter, mRNA readout. A digest of the protocol: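 Chimeric NR-Gal4 proteins were expressed in human HepG2 cells bearing GAL4-UAS reporter units, and induced reporter mRNA was quantified 24 h post-dosing by RT-PCR and capillary electrophoresis.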
Chain of Nuclear receptor subfamily 4 group A member 2 (Homo sapiens) (P43354 whole entry, looked up, the tested form may be a part): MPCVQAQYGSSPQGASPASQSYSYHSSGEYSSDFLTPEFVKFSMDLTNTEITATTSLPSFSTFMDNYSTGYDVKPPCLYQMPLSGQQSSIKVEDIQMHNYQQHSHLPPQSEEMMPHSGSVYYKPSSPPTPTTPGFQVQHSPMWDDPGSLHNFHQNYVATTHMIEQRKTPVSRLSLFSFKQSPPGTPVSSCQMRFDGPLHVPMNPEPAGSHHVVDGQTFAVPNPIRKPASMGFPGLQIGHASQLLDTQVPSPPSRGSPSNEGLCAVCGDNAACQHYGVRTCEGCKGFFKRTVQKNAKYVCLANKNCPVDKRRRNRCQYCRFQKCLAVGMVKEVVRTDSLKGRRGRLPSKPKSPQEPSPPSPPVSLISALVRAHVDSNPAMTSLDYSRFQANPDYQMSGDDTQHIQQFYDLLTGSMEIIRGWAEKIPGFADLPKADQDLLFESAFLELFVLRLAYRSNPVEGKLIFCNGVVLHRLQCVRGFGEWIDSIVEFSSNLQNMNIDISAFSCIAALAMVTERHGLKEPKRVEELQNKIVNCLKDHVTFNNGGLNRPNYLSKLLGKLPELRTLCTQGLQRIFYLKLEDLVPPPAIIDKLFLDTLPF

Assay [6] deals with Nuclear respiratory factor 1 (Homo sapiens) (UniProt Q16656). Put plainly: ATG_NRF1_CIS: Attagene CIS-FACTORIAL HepG2 Assay for human Nuclear Respiratory Factor 1 (NRF1) Orphan Gene (AID 2282987). Conditions: HepG2 NRF1 cis-element reporter, Attagene multiplex; actives raise or lower the signal. A digest of the protocol: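 Transcriptional reporter readout, one component of a 52-endpoint multiplexed HepG2 panel. Exposure 24 h; mRNA detected via RT-PCR and fluorescent capillary electrophoresis; fitting in both directions against DMSO.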
Chain of Nuclear respiratory factor 1 (Homo sapiens) (Q16656 whole entry, looked up): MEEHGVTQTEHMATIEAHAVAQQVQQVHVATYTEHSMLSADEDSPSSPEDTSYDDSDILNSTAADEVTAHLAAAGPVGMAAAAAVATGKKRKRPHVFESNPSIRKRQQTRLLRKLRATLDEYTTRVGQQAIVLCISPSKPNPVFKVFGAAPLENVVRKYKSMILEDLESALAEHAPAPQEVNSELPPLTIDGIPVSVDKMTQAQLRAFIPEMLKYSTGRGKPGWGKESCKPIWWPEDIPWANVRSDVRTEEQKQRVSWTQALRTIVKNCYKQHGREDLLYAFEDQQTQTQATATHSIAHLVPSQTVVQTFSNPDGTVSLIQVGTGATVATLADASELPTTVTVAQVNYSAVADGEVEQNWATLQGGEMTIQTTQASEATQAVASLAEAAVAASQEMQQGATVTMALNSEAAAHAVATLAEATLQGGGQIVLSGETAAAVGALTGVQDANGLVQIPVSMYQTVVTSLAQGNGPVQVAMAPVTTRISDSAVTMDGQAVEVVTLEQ

Assay [7] is described as follows: ATG_NFI_CIS: Attagene CIS-FACTORIAL HepG2 Assay for human Nuclear Factor I (NFI) (AID 2282989). The note with it: HepG2 cis-regulatory reporter, NFI response element transcription; actives raise or lower the signal. A digest of the protocol: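 Transfected HepG2 liver cells, exposed 24 h, supplied total RNA for oligo(dT) reverse transcription and reporter-specific PCR. Labelled, HpaI-cut fragments were sized by capillary electrophoresis; DMSO set the baseline for bidirectional fitting.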

Assay [8] has as its target Myc proto-oncogene protein (Homo sapiens) (UniProt P01106). Put plainly: ATG_Myc_CIS: Attagene CIS-FACTORIAL HepG2 Assay for human Myelocytomatosis (Myc) Proto-Oncogene Transcription Factor (AID 2282990). Conditions: HepG2, Attagene cis-reporter transcription factor activity; actives raise or lower the signal. A digest of the protocol: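 DMSO-normalised, bidirectionally fitted reporter mRNA signal. HepG2 cells transfected with cis reporter constructs, treated 24 h; transcripts detected by RT-PCR, 6-FAM primer extension and CE.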

Assay [9] in a line: ATG_NF_kB_CIS: Attagene CIS-FACTORIAL HepG2 Assay for human Nuclear Factor Kappa B (NF-kB) (AID 2282991). Conditions: HepG2 Attagene cis-factorial NF-kB reporter mRNA; actives raise or lower the signal. A digest of the protocol: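 HepG2, transient multi-reporter transfection, cis promoter elements (endogenous TFs). 24 h exposure. Total RNA → RT → PCR → 6-FAM label → HpaI → CE. Gain/loss vs DMSO.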

Assay [10] can be described thus: ATG_NRF2_ARE_CIS: Attagene CIS-FACTORIAL HepG2 Assay for human Nuclear Factor Erythroid 2 Related Factor 2 (NFR2) response to Antioxidant Response Elements (ARE) (AID 2282992).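 For AC50: reporter mRNA level measured by RT-PCR and capillary electrophoresis fluorescence.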 Conditions: HepG2 Attagene ARE/NRF2 reporter, transcription factor activity; actives raise or lower the signal. A digest of the protocol:
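Fluorescence intensity of reporter-specific cDNA fragments, separated by capillary electrophoresis, reflects mRNA induction in transfected HepG2 cells at 24 h. Activity is fitted bidirectionally, DMSO serving as baseline.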

A short description of assay [11]: ATG_Oct_MLP_CIS: Attagene CIS-FACTORIAL HepG2 Assay for human Octamer-Binding Transcription Factor (Oct) (AID 2282993). Conditions: HepG2 Attagene cis-factorial Oct reporter, mRNA; actives raise or lower the signal. A digest of the protocol: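 Using HepG2 cells bearing transfected cis-reporter constructs, mRNA induction was read after 24 h by fluorescent RT-PCR and capillary electrophoresis, with DMSO defining baseline for gain- or loss-of-signal fits.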

Assay [12] addresses Cellular tumor antigen p53 (Homo sapiens) (UniProt P04637). Put plainly: ATG_p53_CIS: Attagene CIS-FACTORIAL HepG2 Assay for human p53 Transcription Factor (AID 2282994). The note with it: HepG2 p53 cis-element reporter, Attagene mRNA; actives raise or lower the signal. A digest of the protocol:
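Transiently transfected HepG2 (multiple cis reporter transcription units); exposure 24 h; reporter RNA via RT-PCR, 6-FAM extension, 2 h HpaI digest at 37 C, CE detection; DMSO baseline.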

Assay [13] can be described thus: BSK_3C_TissueFactor: BioMAP Diversity Plus: 3C Assay for Tissue Factor Biomarker Activity (AID 2282997). Conditions: BioMAP 3C HUVEC, tissue factor biomarker readout; actives raise or lower the signal. A digest of the protocol:
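Readout: Tissue Factor ELISA. Cells: human primary umbilical vein endothelium. Time: 24 h after dosing. Analysis: bidirectional fit, DMSO baseline.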

The nature of assay [14]: BSK_3C_VCAM1: BioMAP Diversity Plus: 3C Assay for Vascular cell adhesion molecule 1 (VCAM1) Biomarker Activity (AID 2282999). Conditions: BioMAP 3C HUVEC, VCAM1 ELISA, cytokine-stimulated; actives raise or lower the signal. A digest of the protocol: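 Vascular primary endothelium (human umbilical vein) was exposed to chemicals and assayed 24 h later. VCAM-1 levels came from ELISA, with DMSO serving as baseline for bidirectional fitting.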

The nature of assay [15]: BSK_4H_Eotaxin3: BioMAP Diversity Plus: 4H Assay for Eotaxin 3 Biomarker Activity (AID 2283000).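 For outcome: CCL26 protein level quantified by ELISA in parallel with SRB cytotoxicity check.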 The note with it: primary human endothelial cells (HUVEC); actives raise or lower the signal. A digest of the protocol: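 HUVEC, 24 h post-dose, ELISA for Eotaxin-3/CCL26. Gain or loss of signal fitted bidirectionally vs DMSO baseline.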
Assay [16] deals with human Peroxisome Proliferator-activated Receptor alpha (PPARa), PPARA (gene 5465) (UniProt Q07869). Put plainly: ATG_PPARa_TRANS: Attagene TRANS-FACTORIAL HepG2 Assay for human Peroxisome Proliferator-activated Receptor alpha (PPARa) (AID 2283001; active = hit-call score of the fitted dose curve at least 0.9, where 1 is the maximum). A digest of the protocol: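 Exposure: 24 h, transiently transfected HepG2 cells. Endpoint: GAL4-UAS reporter mRNA, RT-PCR with capillary electrophoresis fluorescence. Baseline: DMSO; increases fitted.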
Chain of human Peroxisome Proliferator-activated Receptor alpha (PPARa), PPARA (gene 5465) (Q07869 whole entry, looked up, the tested form may be a part): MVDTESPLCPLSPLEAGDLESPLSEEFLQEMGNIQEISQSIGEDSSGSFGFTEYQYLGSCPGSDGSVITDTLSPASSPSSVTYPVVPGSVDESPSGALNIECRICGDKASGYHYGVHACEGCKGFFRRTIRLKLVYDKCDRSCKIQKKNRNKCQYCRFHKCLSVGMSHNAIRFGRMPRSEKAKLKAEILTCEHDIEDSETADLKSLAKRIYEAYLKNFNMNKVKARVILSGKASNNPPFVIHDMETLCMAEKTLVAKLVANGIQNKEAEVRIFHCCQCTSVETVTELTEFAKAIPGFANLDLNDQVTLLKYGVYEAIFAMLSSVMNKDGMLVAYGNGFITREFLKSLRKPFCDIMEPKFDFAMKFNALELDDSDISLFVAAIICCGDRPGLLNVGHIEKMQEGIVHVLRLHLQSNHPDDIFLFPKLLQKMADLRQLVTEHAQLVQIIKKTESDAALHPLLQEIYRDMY

Assay [17] has as its target Hepatocyte nuclear factor 4-alpha (Homo sapiens) (UniProt P41235). Put plainly: ATG_HNF4a_TRANS: Attagene TRANS-FACTORIAL HepG2 Assay for human Hepatocyte Nuclear Factor 4 alpha (HNF4a) (AID 2282982; active = hit-call score of the fitted dose curve at least 0.9, where 1 is the maximum). Conditions: HepG2 HNF4a transactivation reporter, mRNA readout. A digest of the protocol: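 Using HepG2 liver cells transfected with GAL4-UAS reporter units, chemical-induced mRNA increases were assessed after 24 hours. Fluorescent RT-PCR fragments were separated by capillary electrophoresis and compared with DMSO negative controls.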

Assay [18] is described as follows: ATG_M_06_TRANS: Attagene TRANS-FACTORIAL HepG2 Assay for M06 Transcription Factor (Internal Marker) (AID 2282983; active = hit-call score of the fitted dose curve at least 0.9, where 1 is the maximum;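 note: reporter transcript level by RT-PCR then capillary electrophoresis fluorescence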). Conditions: HepG2 Attagene TRANS M06 internal marker reporter. A digest of the protocol: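 In this multiplexed HepG2 system, compounds are incubated 24 h with cells carrying GAL4-UAS reporter units. Reporter RNA is amplified and resolved by capillary electrophoresis, and induction is scored against DMSO.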

Assay [19] concerns the target Transcriptional activator Myb (Homo sapiens) (UniProt P10242). Put plainly: ATG_Myb_CIS: Attagene CIS-FACTORIAL HepG2 Assay for human Myeloblastosis (Myb) Proto-Oncogene Transcription Factor (AID 2282986). Conditions: HepG2 Attagene CIS-FACTORIAL Myb reporter transcription; actives raise or lower the signal. A digest of the protocol:
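Fluorescence signals from capillary electrophoresis of RT-PCR-amplified reporter cDNA give the read-out. Cells: HepG2 transfected with multiple cis-regulated reporter units. Exposure lasts 24 hours; DMSO defines baseline for gain or loss of signal.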

Assay [20] can be described thus: BSK_3C_uPAR: BioMAP Diversity Plus: 3C Assay for Urokinase-type plasminogen activator receptor (uPAR) Biomarker Activity (AID 2282998). Conditions: BioMAP 3C HUVEC, uPAR biomarker ELISA; actives raise or lower the signal. A digest of the protocol: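 In this endothelial cell-based assay, human umbilical vein primary cells were treated with chemicals and harvested at 24 h. uPAR was quantified using ELISA, with gains or losses fitted relative to DMSO controls.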
Background: ELISA stands for enzyme-linked immunosorbent assay.

Chain of Cellular tumor antigen p53 (Homo sapiens) (P04637 whole entry, looked up): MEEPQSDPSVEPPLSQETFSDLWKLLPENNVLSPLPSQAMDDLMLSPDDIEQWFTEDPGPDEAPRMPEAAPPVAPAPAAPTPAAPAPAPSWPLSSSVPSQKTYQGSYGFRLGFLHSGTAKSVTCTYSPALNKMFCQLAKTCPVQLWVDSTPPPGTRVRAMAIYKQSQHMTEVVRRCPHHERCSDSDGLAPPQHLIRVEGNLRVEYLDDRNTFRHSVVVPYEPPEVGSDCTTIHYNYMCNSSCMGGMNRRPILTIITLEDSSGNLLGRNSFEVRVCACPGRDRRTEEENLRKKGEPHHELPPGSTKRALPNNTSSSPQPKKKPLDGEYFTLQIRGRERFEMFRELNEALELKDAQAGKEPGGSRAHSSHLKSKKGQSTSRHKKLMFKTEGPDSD
Chain of Myc proto-oncogene protein (Homo sapiens) (P01106 whole entry, looked up): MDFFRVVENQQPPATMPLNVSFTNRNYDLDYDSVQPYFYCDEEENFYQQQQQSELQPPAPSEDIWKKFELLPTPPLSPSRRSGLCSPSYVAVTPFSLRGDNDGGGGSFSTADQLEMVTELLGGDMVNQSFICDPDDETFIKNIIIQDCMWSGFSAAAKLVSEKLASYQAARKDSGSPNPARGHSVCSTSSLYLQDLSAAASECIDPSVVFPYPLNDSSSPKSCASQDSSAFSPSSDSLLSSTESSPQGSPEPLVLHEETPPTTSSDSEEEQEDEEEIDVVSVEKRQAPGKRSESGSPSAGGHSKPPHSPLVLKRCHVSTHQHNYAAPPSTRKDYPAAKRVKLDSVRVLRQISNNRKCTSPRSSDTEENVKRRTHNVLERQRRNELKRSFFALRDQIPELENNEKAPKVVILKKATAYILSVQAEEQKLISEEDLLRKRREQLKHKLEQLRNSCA
Chain of Bile acid receptor (Homo sapiens) (Q96RI1 whole entry, looked up, the tested form may be a part): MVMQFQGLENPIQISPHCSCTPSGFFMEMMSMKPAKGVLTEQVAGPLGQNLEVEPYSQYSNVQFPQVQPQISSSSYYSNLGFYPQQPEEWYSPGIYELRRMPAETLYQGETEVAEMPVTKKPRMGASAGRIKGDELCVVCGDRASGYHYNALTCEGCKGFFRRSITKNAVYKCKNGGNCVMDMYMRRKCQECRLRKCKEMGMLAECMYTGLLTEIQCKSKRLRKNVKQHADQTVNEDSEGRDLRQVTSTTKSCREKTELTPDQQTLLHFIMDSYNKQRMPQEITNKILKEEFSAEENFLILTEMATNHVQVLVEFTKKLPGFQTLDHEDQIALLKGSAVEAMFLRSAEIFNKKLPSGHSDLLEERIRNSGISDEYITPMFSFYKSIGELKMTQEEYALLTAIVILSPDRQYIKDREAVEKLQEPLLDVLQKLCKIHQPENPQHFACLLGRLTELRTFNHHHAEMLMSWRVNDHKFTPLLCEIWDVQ
Chain of Hepatocyte nuclear factor 4-alpha (Homo sapiens) (P41235 whole entry, looked up, the tested form may be a part): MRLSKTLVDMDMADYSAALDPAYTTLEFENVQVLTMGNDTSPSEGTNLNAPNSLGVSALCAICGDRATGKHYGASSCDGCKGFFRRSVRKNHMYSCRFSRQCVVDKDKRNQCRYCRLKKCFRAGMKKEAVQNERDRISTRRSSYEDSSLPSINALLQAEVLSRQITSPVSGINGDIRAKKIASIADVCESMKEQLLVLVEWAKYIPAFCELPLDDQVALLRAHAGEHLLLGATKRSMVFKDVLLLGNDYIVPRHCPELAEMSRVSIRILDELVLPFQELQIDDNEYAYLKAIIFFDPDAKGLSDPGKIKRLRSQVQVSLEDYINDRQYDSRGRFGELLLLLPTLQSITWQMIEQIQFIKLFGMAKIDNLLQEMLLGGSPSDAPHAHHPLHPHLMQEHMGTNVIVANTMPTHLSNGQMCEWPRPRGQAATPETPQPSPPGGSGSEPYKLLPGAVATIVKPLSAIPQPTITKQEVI
Chain of Transcriptional activator Myb (Homo sapiens) (P10242 whole entry, looked up): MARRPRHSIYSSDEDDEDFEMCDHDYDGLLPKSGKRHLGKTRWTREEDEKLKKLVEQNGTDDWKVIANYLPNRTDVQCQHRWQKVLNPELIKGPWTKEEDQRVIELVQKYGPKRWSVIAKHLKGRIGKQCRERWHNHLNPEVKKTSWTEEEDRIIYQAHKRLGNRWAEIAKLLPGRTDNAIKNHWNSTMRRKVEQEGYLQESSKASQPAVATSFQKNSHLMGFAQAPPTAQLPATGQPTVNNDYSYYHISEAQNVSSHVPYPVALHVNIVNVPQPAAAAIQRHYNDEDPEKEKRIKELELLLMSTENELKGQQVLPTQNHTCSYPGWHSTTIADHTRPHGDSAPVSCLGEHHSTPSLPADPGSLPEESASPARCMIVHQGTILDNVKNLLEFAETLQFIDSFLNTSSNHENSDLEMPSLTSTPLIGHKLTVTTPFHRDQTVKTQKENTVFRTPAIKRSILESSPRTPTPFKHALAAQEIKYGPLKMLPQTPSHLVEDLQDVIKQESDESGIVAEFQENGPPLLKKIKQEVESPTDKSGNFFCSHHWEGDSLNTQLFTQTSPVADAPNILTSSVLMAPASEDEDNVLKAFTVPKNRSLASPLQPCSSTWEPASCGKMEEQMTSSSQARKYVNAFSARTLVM
Chain of Oxysterols receptor LXR-beta (Homo sapiens) (P55055 whole entry, looked up, the tested form may be a part): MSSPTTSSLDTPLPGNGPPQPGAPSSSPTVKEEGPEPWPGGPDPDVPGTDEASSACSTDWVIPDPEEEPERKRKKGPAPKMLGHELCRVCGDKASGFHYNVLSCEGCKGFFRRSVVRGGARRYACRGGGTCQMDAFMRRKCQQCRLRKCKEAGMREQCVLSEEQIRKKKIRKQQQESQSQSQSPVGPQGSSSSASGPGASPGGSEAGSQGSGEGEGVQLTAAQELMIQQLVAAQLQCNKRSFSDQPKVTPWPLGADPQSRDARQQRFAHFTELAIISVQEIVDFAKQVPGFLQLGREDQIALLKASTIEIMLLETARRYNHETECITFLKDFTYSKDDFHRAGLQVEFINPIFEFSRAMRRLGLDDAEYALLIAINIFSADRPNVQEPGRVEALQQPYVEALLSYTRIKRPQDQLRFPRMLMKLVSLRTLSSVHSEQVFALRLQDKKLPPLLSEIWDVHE

For orientation: AC50 means the midpoint of the concentration-response curve, whichever way the signal moves. With `Nc1cccc2c(N)cccc12`, the call in [1], in [2], in assay [3], in assay [4], in [5] and in assay [6] was inactive. Also, the outcome in assay [7], in assay [8], in assay [9], in assay [11], in [12] and in [13] was inactive. For the same molecule, the result in [14], in assay [15] and in assay [16] was inactive. For the same molecule, the AC50 in assay [10] is 46.6 µM (active).
Take `NC(=O)N1C(=O)C(C(=O)c2cc(Cl)cs2)c2cc(F)c(Cl)cc21` (stereo not drawn): the molecule was classed as inactive in assay [2], in [3], in assay [17], in assay [18], in assay [4] and in [19]. The molecule was classed as inactive in [6], in assay [7], in assay [8], in [12], in assay [14] and in assay [16]. Besides, the AC50 is 6.05 µM (active) in assay [10]; 11 µM (active) in assay [11]; 5.53 µM (active) in assay [13]; 14.7 µM (active) in assay [20]; 14.9 µM (active) in assay [15].
Regarding `O=C(/C=C/c1ccc(O)cc1)CC(=O)/C=C/c1ccc(O)cc1`, the molecule was called inactive in [2], in [17], in assay [18], in assay [6], in [7] and in [8]. In addition, the result in [9], in assay [11], in assay [12] and in assay [16] was inactive. Besides, the concentration at half-maximal activity (AC50) in assay [10] is 2.65 µM (active).
`COC(=O)CCCCC(=O)OC`: the outcome in [2], in [18], in assay [4], in assay [19], in assay [6] and in assay [8] was inactive. The result in assay [10], in assay [11], in assay [12], in assay [13], in assay [20] and in [14] was inactive. Also, the result in assay [15] and in assay [16] was inactive.
